Source: ChEMBL document CHEMBL1157539, “Thousands of chemical starting points for antimalarial lead identification” (Nature, 2010)

tested on: HepG2; assay: GSK_TCMDC: Percent inhibition of human HepG2 cell line. Test compounds present at 10uM.; format: functional

Row | SMILES | Inhibition
1 | CC(=O)Oc1cc(C)ccc1C1CCN(CCCCNC(=O)c2ccc(-c3ccc(C(F)(F)F)cc3)cc2)CC1 | 54%
2 | Cl.N#Cc1ccc2c(c1)CCN(CCC1CCC(NC(=O)/C=C/c3c[nH]c4ccc(F)cc34)CC1)CC2 (stereo not drawn) | 18%
3 | O=C(Nc1ccc(Cl)cc1)N1CCN(C2CCCCC2)CC1 | 17%
4 | O=C(NCCCCN1CCN(c2cccc3c2CCCC3)CC1)c1ccc(NC(=O)c2ccc(Cl)cc2)cc1 | 35%
5 | CC1Cc2ccccc2N1S(=O)(=O)c1cc(OCC(F)(F)F)ccc1OCC(F)(F)F (stereo not drawn) | 10%
6 | Cc1cc(=NN=Cc2cccc(Cl)c2)c2ccc(F)cc2[nH]1 | 0%
7 | Cl.Cn1c(=N)n(CC(=O)N2CCc3ccc(Cl)cc3C2Cc2ccc(Cl)c(Cl)c2)c2ccccc21 (stereo not drawn) | 99%
8 | CC(C)CC(C)NC(=O)C1Cc2c([nH]c3ccc(F)cc23)C2(CCN(Cc3ccccc3)CC2)N1 (stereo not drawn) | 18%
9 | CC(Nc1cc(-c2ccccn2)nc(-c2ccccn2)n1)c1ccccc1 (stereo not drawn) | 61%
10 | Cl.c1ccc2c(C3CCN(CCCCOc4ccc5c(c4)CCN(CC4CC4)CC5)CC3)c[nH]c2c1 | 74%
11 | COc1ccc(CNC(=O)Nc2cc3cc(-c4ccc(CN(C)C)cc4)ccc3n3c(C)nnc23)cc1 | 99%
12 | CCCCN1C(=O)C2CC(=O)CC(C3CCCCC3)C2C1=O (stereo not drawn) | 0%
13 | CN1CCN(c2cc(-c3ccncc3)nc(-c3cccnc3)n2)CC1 | 13%
14 | COc1ccccc1CCNc1ncc(F)c(N[C@@H](Cc2ccccc2)C(=O)NCCc2ccccc2)n1.O=C(O)C(F)(F)F | 7%
15 | COc1ccc(O)cc1/C=N/Nc1ccnc2cc(Cl)ccc12 | 0%
16 | Cc1cccc2nc(-c3cccc(-c4ccc(C(=O)NCc5nccn5C)cc4)c3)[nH]c12 | 18%
17 | CN(C)CC1CCCN1Cc1ccccc1-c1cnn(C)c(=O)c1Oc1ccccc1F.O=C(O)C(F)(F)F (stereo not drawn) | 18%
18 | CN1CCN(c2ccc(CNc3ccc4ncc(-c5cccc(OC(F)(F)F)c5)n4n3)cc2)CC1 | 25%
19 | CC(C)c1sc(N2CCN(C)CC2)nc1C(=O)NCCc1cccc(Cl)c1.O=C(O)C(F)(F)F | 9%
20 | COc1cccc(Nc2nc(N)c3ccccc3n2)c1.Cl | 18%
21 | COC[C@H]1CCCN1Cc1ccc(-c2ccc(-c3nc4ccccc4[nH]3)s2)cc1 | 18%
22 | CCc1cc2c3c(N)nc(N)nc3ccc2n1CC | 62%
23 | CCCCCN1CCCCC(NS(=O)(=O)c2ccc(C(=O)Nc3ccc(C(F)(F)F)cc3)cc2)C1.O=C(O)C(F)(F)F (stereo not drawn) | 34%
24 | CCN(CC)S(=O)(=O)c1ccc(C(=O)Oc2ccccc2N(Cc2ccc(OC)cc2)C2=NS(=O)(=O)c3ccccc32)cc1 | 0%
25 | Nc1ncc(-c2ccsc2)c2ccc(-c3ccc4cn[nH]c4c3)cc12 | 18%
26 | Cc1cccc2nc(-c3ccc(-c4cccc(CNCc5ccccc5)c4)cc3)[nH]c12.O=C(O)C(F)(F)F | 3%
27 | SC(=Nc1ccc(Cl)c(Cl)c1)NN=Cc1ccccn1 | 40%
28 | O=C(Nc1ccccc1O)c1ccc(S(=O)(=O)c2ccc(Cl)cc2)cc1 | 18%
